# Data as given in PubChem BioAssay (EPA / NIEHS).
# Where “and” joins values, the source holds several entries; their conditions need not be identical. Equal entries are not always repeated. Calls of active or inactive are those of the source. How the source made its calls: active means hit-call score of the fitted dose curve at least 0.9, where 1 is the maximum; inactive means score below 0.9.
# Read-out: Monocyte Chemoattractant Protein-1 (MCP1), CCL2 (gene 6347)
# Experiment: BSK_4H_MCP1: BioMAP Diversity Plus: 4H Assay for Monocyte Chemoattractant Protein-1 (MCP1) Biomarker Activity (AID 2283018)
# Conditions: primary human endothelial cells (HUVEC); actives raise or lower the signal
# Procedure: BSK_4H is a cell-based, multiplexed-readout assay that uses umbilical vein endothelium, a human vascular primary cell, with measurements taken at 24 hours after chemical dosing in a 96-well plate.BSK_4H_MCP1 is an assay component measured in the BSK_4H assay. It measures MCP-1 antibody related to regulation of gene expression using ELISA technology.Data from the assay component BSK_4H_MCP1 was analyzed into 1 assay endpoint. This assay endpoint, BSK_4H_MCP1, was analyzed with bidirectional fitting relative to DMSO as the negative control and baseline of activity. Using a type of binding reporter, gain or loss-of-signal activity can be used to understand changes in the signaling as they relate to the gene CCL2. Furthermore, this assay endpoint can be referred to as a primary readout, because this assay has produced multiple assay endpoints where this one serves a signaling function. To generalize the intended target to other relatable targets, this assay endpoint is annotated to the cytokine intended target family, where the subfamily is chemotactic factor.
# The levels of cell surface (or secreted, indicated by the prefix "s") biomarker endpoints were measured by ELISA. Overt cytotoxicity to cells in confluent adherent cultures (all systems other than the BT system) was assessed by measuring total protein levels using sulforhodamine B (SRB) staining in parallel cultures at the time of biomarker measurements, indicated as SRB endpoints. For proliferation assays for adherent cell types, individual cell types are cultured at sub-confluence and relative cell numbers quantified by SRB staining at time points optimized for each system (48 h: 3C and CASM3C systems; 72 h: BT and HDF3CGF systems; 96 h: SAg system). SRB was performed by staining cells with 0.1% SRB after fixation with 10% TCA and reading wells at 560 nm.Viability and proliferation of PBMC (T cells) was quantified by Alamar Blue reduction for the SAg and BT systems. For PBMC viability (referred to as PBMC Cytotoxicity within the assay endpoint names), cells were plated (75,000/well in a 96-well plate) and then chemical samples added for 1 h before addition of activators, SEB and TSST-1 (20 ng/mL final concentration each). Cells were incubated for 90 h. Then, Alamar Blue (20 uL/well) (Invitrogen, Cat DAL1100) was added for 6 h, and the plates were read with a fluorescence microplate reader at 546/580 nm (excitation/emission). For PBMC proliferation, cells were plated and activated as above but incubated for only 16 h prior to addition of Alamar Blue. Plates were read after 6 h.
Structure (SMILES),outcome,AC50
CCCCCCCO,inactive,–
O=C(Cl)c1c(Cl)c(Cl)c(C(=O)Cl)c(Cl)c1Cl,inactive,–
CCCCC1C(=O)N(c2ccccc2)N(c2ccccc2)C1=O,inactive,–
C=CC(=O)OCC(C)OCC(C)OCC(C)OC(=O)C=C (stereo not given),–,7.07 µM (active)
CCCCCCOC(=O)CCCCC(=O)OCCCCCC,inactive,–
O=C1CCCCCCCCCCC1,inactive,–
Cc1c(O)cccc1O,inactive,–
CC(C)C(=O)OCCc1ccccc1,inactive,–
CCc1cccc(C)c1N(C(=O)CS(=O)(=O)O)C(C)COC (stereo not given),inactive,–
Nc1nc(N)nc(-c2ccccc2)n1,inactive,–
C[N+](C)(C)CCCNS(=O)(=O)C(F)(F)C(F)(F)C(F)(F)C(F)(F)C(F)(F)C(F)(F)C(F)(F)C(F)(F)F,inactive,–
CC1(C)CC(O)CC(C)(C)N1[O],inactive,–
C1CNCCN1,inactive,–
COC(OC)(C(=O)c1ccccc1)c1ccccc1,–,0.016 µM (active)
CCN1CN(CC)CN(CC)C1,inactive,–
CC(c1cc(C(C)(C)C)cc(C(C)(C)C)c1O)c1cc(C(C)(C)C)cc(C(C)(C)C)c1O,inactive,–
CC/C=C\C/C=C\C/C=C\CCCCCCCC(=O)OC,–,32.7 µM (active)
CCOC(=O)/C=C\C(=O)OCC,inactive,–
CCCCCCCCCCCC(C)=O,–,29.8 µM (active)
C=CC(=O)NC(C)(C)C,inactive,–

Structure (SMILES),outcome,AC50
c1ccc(Nc2cccc3ccccc23)cc1,–,26.1 µM (active) and 21.6 µM (active)
C=CC(=O)NCOCCCC,inactive,–
CCOC(=O)C1=NN(c2ccc(Cl)cc2Cl)C(C)(C(=O)OCC)C1 (stereo not given),–,20 µM (active)
CCCCCCCCCCCC(=O)N(C)CC(=O)O,inactive,–
Cc1ccc([N+](=O)[O-])cc1N,inactive,–
Fc1ccc(Br)cc1,inactive,–
COc1ccc(C(=O)c2ccccc2)c(O)c1,inactive,–
C=CC(=O)OCCCCCCCC(C)C,inactive,–
CC(C)c1cccc(C(C)C)c1N,inactive,–
CCCC(C)C(=O)OCC (stereo not given),inactive,–
C=CC(=O)OCCCCCCOC(=O)C=C,–,9.96 µM (active)
CC1=CC=C(C(C)C)CC1,inactive,–
c1ccc2sc(SSN3CCOCC3)nc2c1,–,4.41 µM (active)
CC(C)CCCCCOC(=O)CS,inactive,–
Nc1ccc(C(=O)O)cc1,inactive,–
CCNc1nc(NC(C)(C)C)nc(OC)n1,inactive,–
c1ccc2c(c1)[nH]c1ccccc12,inactive,–
O=C(O)C(F)(F)C(F)(F)C(F)(F)C(F)(F)C(=O)O,inactive,–
C=CCCCCCCCCC=O,inactive,–
CCC1(C)C(=O)N(Cl)C(=O)N1Cl (stereo not given),inactive,–
